High-throughput results as filed in PubChem.
Hits are enriched below; roughly 2.9% of the tested compounds scored in any of these assays.
proKLK7 act: activators of human kallikrein-7 zymogen. P49862. purified proKLK7, EDANS-DABCYL substrate fluorescence; 100% is mature enzyme control, 0% vehicle. activation, % at 7 µM. actives 0.9% (n = 370,000). AID 652039;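 active = activation above the mean of all tested compounds plus 3 SD, computed per campaign excluding outliers beyond control limits, cut at about 13% in these data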
FAS-TE inh: inhibitors of human fatty acid synthase thioesterase domain. P49327. recombinant FAS-TE, OMFH fluorogenic substrate, fluorescence endpoint. inhibition, % at 15 µM. actives 0.67% (n = 360,000);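 active = compounds whose normalised, plate-corrected inhibition of enzyme fluorescence in the single-dose primary screen is 50% or more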;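 note: 0% = DMSO with enzyme and 100% = substrate without enzyme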
Target sequence (P49327 whole entry, looked up, the tested form may be a part): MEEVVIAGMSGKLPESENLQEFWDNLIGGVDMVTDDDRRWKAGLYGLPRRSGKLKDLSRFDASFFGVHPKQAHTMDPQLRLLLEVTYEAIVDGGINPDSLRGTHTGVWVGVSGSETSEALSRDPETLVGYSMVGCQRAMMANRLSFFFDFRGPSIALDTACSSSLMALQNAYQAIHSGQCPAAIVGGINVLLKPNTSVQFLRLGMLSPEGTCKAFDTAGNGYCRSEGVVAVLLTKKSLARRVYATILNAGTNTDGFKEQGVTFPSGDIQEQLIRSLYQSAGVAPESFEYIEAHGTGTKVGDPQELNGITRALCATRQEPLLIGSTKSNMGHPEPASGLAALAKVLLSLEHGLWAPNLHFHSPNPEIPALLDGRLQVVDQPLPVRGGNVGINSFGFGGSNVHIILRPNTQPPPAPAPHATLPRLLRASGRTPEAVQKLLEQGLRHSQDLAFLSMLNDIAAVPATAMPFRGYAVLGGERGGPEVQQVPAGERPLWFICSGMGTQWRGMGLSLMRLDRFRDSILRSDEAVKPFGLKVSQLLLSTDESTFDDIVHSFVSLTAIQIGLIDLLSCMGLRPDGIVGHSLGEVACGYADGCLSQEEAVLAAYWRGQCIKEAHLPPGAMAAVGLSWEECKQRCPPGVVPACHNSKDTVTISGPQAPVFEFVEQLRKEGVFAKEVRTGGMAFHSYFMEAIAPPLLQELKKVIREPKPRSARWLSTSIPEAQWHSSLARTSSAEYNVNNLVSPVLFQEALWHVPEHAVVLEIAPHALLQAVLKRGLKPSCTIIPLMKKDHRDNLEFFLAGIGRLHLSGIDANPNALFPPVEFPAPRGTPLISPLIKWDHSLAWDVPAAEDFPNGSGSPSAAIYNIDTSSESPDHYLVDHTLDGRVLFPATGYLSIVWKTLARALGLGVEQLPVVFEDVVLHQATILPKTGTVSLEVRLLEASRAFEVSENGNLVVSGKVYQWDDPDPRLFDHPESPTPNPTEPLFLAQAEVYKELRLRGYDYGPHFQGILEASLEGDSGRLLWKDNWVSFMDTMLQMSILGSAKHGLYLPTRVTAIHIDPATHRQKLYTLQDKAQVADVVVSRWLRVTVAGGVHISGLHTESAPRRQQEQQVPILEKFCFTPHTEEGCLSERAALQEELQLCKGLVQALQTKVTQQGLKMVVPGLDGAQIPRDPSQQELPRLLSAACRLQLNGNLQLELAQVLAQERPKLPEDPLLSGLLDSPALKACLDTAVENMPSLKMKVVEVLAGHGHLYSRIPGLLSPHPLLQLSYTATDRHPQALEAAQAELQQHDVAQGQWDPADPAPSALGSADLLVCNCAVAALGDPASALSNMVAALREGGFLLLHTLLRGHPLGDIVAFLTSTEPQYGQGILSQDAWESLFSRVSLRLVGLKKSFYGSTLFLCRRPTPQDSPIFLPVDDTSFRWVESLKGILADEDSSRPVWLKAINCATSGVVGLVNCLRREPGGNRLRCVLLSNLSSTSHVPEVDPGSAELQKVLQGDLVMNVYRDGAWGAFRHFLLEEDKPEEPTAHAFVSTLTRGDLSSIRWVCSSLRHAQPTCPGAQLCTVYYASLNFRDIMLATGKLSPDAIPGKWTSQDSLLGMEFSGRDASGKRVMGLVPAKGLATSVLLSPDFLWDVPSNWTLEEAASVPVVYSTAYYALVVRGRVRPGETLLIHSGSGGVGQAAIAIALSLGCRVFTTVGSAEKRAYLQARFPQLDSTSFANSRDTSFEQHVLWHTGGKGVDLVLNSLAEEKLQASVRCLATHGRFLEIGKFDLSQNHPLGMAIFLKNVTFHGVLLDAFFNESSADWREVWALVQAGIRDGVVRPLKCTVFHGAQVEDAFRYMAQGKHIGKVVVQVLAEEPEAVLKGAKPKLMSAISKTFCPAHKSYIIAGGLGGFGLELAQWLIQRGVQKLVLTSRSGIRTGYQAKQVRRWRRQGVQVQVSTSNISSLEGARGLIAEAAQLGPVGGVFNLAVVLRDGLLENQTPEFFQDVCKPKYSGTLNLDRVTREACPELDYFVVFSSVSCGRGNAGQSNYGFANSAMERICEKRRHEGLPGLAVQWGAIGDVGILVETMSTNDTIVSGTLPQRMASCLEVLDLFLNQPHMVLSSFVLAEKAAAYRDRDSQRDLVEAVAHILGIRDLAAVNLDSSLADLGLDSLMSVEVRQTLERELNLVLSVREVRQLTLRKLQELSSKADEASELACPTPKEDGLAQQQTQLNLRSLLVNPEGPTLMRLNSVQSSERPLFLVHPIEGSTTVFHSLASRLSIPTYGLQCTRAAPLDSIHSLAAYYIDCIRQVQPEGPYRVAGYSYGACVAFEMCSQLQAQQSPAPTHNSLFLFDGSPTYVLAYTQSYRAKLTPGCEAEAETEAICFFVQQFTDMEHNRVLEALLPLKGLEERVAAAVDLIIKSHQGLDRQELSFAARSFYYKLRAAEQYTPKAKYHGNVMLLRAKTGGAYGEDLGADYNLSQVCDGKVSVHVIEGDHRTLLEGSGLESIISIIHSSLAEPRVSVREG
SMARCA2 activ: increases SMARCA2 function in MMTV reporter cells; MG213 cells, MMTV-luciferase reporter, dexamethasone, overnight; activation, % at 9.1 µM; actives 1% (n = 370,000); AID 652017; in the data active = activation above about 7.8%;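 note: 0% = vehicle wells and 100% = reference activator wells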
FXN GAA850 act: activators of GAA850 frataxin (FXN) promoter; HEK293 lucGAA850 FXN promoter luciferase reporter, 24 h; percent of 10 µM SAHA response; activation, % at 6 µM; actives 0.56% (n = 360,000);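 active = activation above the average of all compounds screened plus 3 SD, cutoff fixed separately per campaign, cut at about 7.5% in these data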;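 note: 0% = DMSO wells and 100% = 10 µM SAHA wells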
SMARCA2 act conf: SMARCA2 activation, confirmation screen; shares compounds with SMARCA2 activ; AID 652260; actives 30% (n = 3,500); activation, % at 9.1 µM; MG213 cells, MMTV-luciferase with dexamethasone, luminescence, overnight; MG213 cells expressing E1A, Rb sequestered; DMSO wells 0%, reference activator 100%;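 active = activation above its plate's cutoff, the mean activation of tested wells plus 3 SD, cut at about 7.9% in these data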
VP16 Luc act: GAL4-VP16 reporter activation counter-screen; shares compounds with SMARCA2 activ; HEK293 GAL4-VP16 pG5luc reporter, luciferase luminescence; scaled: DMSO wells 0%, SAHA wells 100%; activation, % at 9.1 µM; actives 41% (n = 3,500);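 active = activation above the solvent-only control well mean plus 3 SD, averaged across control plates, cut at about 5.2% in these data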
* hit, by the source's call; · = not tested or not shown.

SMILES	proKLK7 act	FAS-TE inh	SMARCA2 activ	FXN GAA850 act	SMARCA2 act conf	VP16 Luc act
COc1ccc(OC)c(C2C(C(=O)Nc3nc4ccccc4s3)=C(C)NC3=C2C(=O)CCC3)c1 (centres undefined)	0	26	-7	2	·	·
NS(=O)(=O)c1ccc(NC(=S)NCCc2ccccc2)cc1	0	1	3	3	·	·
O=Cc1c(Sc2ccccc2)nc2ccccn2c1=O	0	2	3	1	·	·
COc1ccc(-c2cn3cc(C(F)(F)F)cc(Cl)c3n2)cc1	1	13	12*	0	5	11*
COc1ccccc1NC(=O)C/C(C)=N/NC(=O)c1ccccn1	0	0	12*	2	-1	3
Cc1ccc(NC(=O)c2ccc(OC(=O)c3cc4ccccc4o3)cc2)cc1	0	-5	9.1*	3	7	14*
Cc1ccc(Cn2ccc(=O)c(OCc3c(Cl)cccc3Cl)c2C)cc1	0	20	-6	0	·	·
O=C(NCCN1C(=O)S/C(=C\c2ccc(Cl)cc2Cl)C1=O)C1=COCCO1	0	30	8.1*	1	4	0
O=C(/C=C/c1ccccc1Cl)NCc1ccccc1	0	3	11*	-1	2	2
CCOC(=O)C1CCN(Cc2nc3ccc([N+](=O)[O-])cc3c(=O)n2-c2ccc(OC)cc2OC)CC1	0	17	9.1*	0	0	2
CC(=O)c1ccc(NC(=O)CSc2nc(=O)cc(N)n2-c2ccccc2)cc1	0	0	8.6*	2	7	8.8*
Fc1ccccc1N1CCN(C2CCCN(Cc3ccccc3C(F)(F)F)C2)CC1 (centres undefined)	1	24	-2	0	·	·
CC(=NO)c1ccc2c(c1)Cc1cc([N+](=O)[O-])ccc1-2	1	-61	12*	7	8	5
CC(NC(=O)c1ccc(NC(=O)CC2SC(N3CCCC3)=NC2=O)cc1)c1ccc(S(N)(=O)=O)cc1 (centres undefined)	0	-7	-1	-1	·	·
Cc1ccc(CN2CCCCC(NC(=O)c3cccc(C(F)(F)F)c3)C2=O)cc1 (centres undefined)	0	·	-2	·	·	·
C/C(=N\NC(=O)c1nnn(-c2nonc2N)c1-c1ccccc1)c1ccccc1O	0	14	-5	-5	·	·
COCCCn1c(=O)/c(=C\c2ccccc2OC(C)C)s/c1=C(/C#N)C(=O)Nc1ccc(C(=O)O)cc1	-1	11	1	-3	·	·
Cc1c(CC(=O)O)c(=O)oc2c(C)c(OCc3ccc(F)cc3Cl)ccc12	-1	-3	-1	1	·	·
COC(=O)CSc1nc(N2CCOCC2)c2c(c1C#N)CCCC2	0	18	0	2	·	·
COc1ccccc1NC(=O)Nc1ccc(S(=O)(=O)Nc2onc(C)c2C)cc1	1	-8	8.2*	-1	-1	0
COc1ccc(C(CNC(=O)CCNC(=O)c2ccc(Br)cc2)N2CCOCC2)cc1 (centres undefined)	0	0	3	2	·	·
O=C(NN1CCOCC1)c1c(-c2ccccc2)sc2ccccc12	0	-10	-1	-1	·	·
CC12CCC(c3c(C(=O)O)nn(-c4ccccc4)c31)C2(C)C (centres undefined)	0	-11	9.4*	1	-2	0
CCOC(=O)Cc1nnc(NCc2ccccc2)c2ccccc12	0	-4	-2	-1	·	·
CN(c1ccccc1)S(=O)(=O)c1cccc(NC(=O)c2cc3ccccc3oc2=O)c1	0	4	12*	5	-1	6.3*
SMILES	proKLK7 act	FAS-TE inh	SMARCA2 activ	FXN GAA850 act	SMARCA2 act conf	VP16 Luc act
COc1ccccc1C1OC(c2cccc([N+](=O)[O-])c2)=NN1C(C)=O (centres undefined)	-1	22	0	2	·	·
CCCc1cc(=O)oc2c(C)c(OCC(=O)N3CCC(C(N)=O)CC3)ccc12	0	-4	2	-2	·	·
Cc1cc([N+](=O)[O-])c(C)cc1-c1ccc(/C=N/NC(=O)c2cccnc2)o1	1	0	-2	1	·	·
O=C(Nc1ccccc1Br)C1CCN(C(=O)Cc2ccccc2)CC1	0	-9	9.0*	4	-3	2
O=C(Nc1ccccc1C(=O)NCc1ccco1)c1ccco1	-1	-6	-1	3	·	·
CC(C)C(=O)N1CCC2(CC1)Oc1ccc(F)cc1C(=O)C21CC(c2ccc(Cl)cc2)=NO1 (centres undefined)	1	48	0	-2	·	·
Cc1cccc(Nc2ccc(S(=O)(=O)N3CCOCC3)cc2[N+](=O)[O-])c1	-1	25	-4	1	·	·
COc1ccc(CCNC(=O)CCCn2c(=O)[nH]c3cc(OC)c(OC)cc3c2=O)cc1OC	0	-7	0	1	·	·
S=C(Nc1ccccc1)c1ccccn1	0	1	8.2*	6	30*	9.4*
N#CC(C#N)=Cc1ccc(NC(=O)c2ccc(Br)cc2)cc1	0	-1	9.2*	4	4	5
O=c1oc(-c2ccccc2)nc2sc3c(c12)CCC3	1	41	-2	3	·	·
CCOc1ccccc1-c1nc(-c2ccc(C)nc2OC)no1	0	15	8.8*	5	15*	8.0*
CCc1ccc(NC(=O)CSc2nc3n[nH]c(C)c3c(=N)n2-c2cccc(OC)c2)cc1	1	1	-2	-5	·	·
Cc1nc2c(OCc3ccc(Cl)cc3)cccn2c1N(C)C(=O)CCC1CCCC1	0	22	8.3*	0	-4	-1
CCCS(=O)(=O)NC(=O)C1(C)CCCN(C(=O)c2ccccc2C(F)(F)F)C1 (centres undefined)	0	-6	8.1*	2	2	2
Cc1cccn2c(=O)c3cc(C(=O)N4COCC4(C)C)sc3nc12	3	-6	-2	3	·	·
NC(c1csc(Nc2ccc(C(=O)NCCCO)cn2)n1)c1ccccc1Cl (centres undefined)	-1	-6	5	0	·	·
Cc1nn(-c2ccccc2)c(N)c1-c1ccccc1	0	2	11*	6	8.2*	12*
CC(C)C(=O)Nc1ccc(C(=O)N/N=C/c2cc(Br)cc(Br)c2O)cc1	1	17	11*	-2	-2	-1
O=C(OCC(=O)N1CCC(c2ccccc2)=N1)c1ccc(Cl)s1	0	24	1	1	·	·
O=C(Nc1ccc(Nc2ccccc2)cc1)c1cccc(F)c1	0	23	9.0*	3	6	6.7*
O=C(CN(C(=O)c1csnn1)c1ccccc1Cl)NCCc1ccccc1	0	-4	-2	0	·	·
COc1ccc(S(=O)(=O)Nc2ccc(F)c(F)c2)cc1C(=O)N1CCOCC1	0	0	0	0	·	·
